According to the supplement of paper PMC6555819:

What was measured:
Assay in all cases: PBM binding z-score (relative to random genomic background probes); higher = stronger binding; sequences stand for … in GC…GCGATTGACAGCGTAGAATGAAGG
[1] = system: RARb homodimer (NR concentration 270 nM)
In short: (§1)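 Random background probes are the reference for binding z-scores. These scores derive from regression-normalized fluorescence on custom Agilent 4×180K protein-binding microarrays incubated 1 h with ligand-free nuclear receptor dimers. Binding was detected with antibodies against each partner (one per run).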

[2] = system: RARg:RXRa (NR concentration 270 nM, RXRa partner concentration 90 nM)
In short: as §1

[3] = system: RARg homodimer (NR concentration 270 nM)
In short: as §1

[4] = system: RXRa DBDmut IVT, anti-RXR (DBD mutation: RXRa K156A/R161A, NR concentration 90 nM)
In short: as §1

[5] = system: RXRa homodimer (NR concentration 180 nM)
In short: as §1

[6] = system: THRa:RXRa (NR concentration 90 nM, RXRa partner concentration 90 nM)
In short: as §1

[7] = system: THRa homodimer (NR concentration 90 nM)
In short: as §1

[8] = system: VDR homodimer (NR concentration 270 nM)
In short: as §1

| Sequence | PBM binding z-score [1] | PBM binding z-score [2] | PBM binding z-score [3] | PBM binding z-score [4] | PBM binding z-score [5] | PBM binding z-score [6] | PBM binding z-score [7] | PBM binding z-score [8] |
| --- | --- | --- | --- | --- | --- | --- | --- | --- |
| CCGAGTAGGTGACGAGGGGGCATTCAGTGCGAAT | 1.89 | 2.34 | 2.1 | 1.05 | 1.35 | 3.34 | 0.888 | 3.45 |
| AGTCGGAGGACAAAGGTCAGAGCTACGCCAGTGA | 4.3 | 6.16 | 5.52 | 0.767 | 5.6 | 3.63 | 0.663 | 1.37 |
| CGAACTAGGTCACCAGGACCGTGAAGAGGTTGGA | 3.25 | 4.44 | 5.18 | 1.08 | 3.5 | 2.89 | 1.07 | 0.39 |
| CGTCAAAGTTCAACTAAGTTAACGTAAAGCACGC | 4.02 | 5.7 | 6.78 | 4.7 | 5.2 | 4.32 | 0.349 | 3.74 |
| CCCCGGAGGACAGAAGGTCAGAGCTGTCCGCTTT | 3.7 | 3.27 | 3.26 | -0.968 | 1.78 | 2.21 | 0.211 | 0.277 |
| CAAACTAGGTCAAAGGTCAGAGTCGAGCCAACCA | 5.01 | 8.13 | 6.87 | 2.57 | 9.54 | 4.59 | 1.56 | 2.39 |
| CGTCCAAGCTCAGCAGGTCAGTGAAAGCGACGTG | 1.73 | 0.644 | 1.1 | -0.071 | 0.158 | 0.642 | -0.345 | -0.808 |
| CTATGTAGGATAAGGGGGTCATTCAGTTTGAAAG | 3.71 | 4.18 | 2.98 | 2.23 | 5.45 | 3.75 | 1.96 | 6.25 |
| CGGAGTAGGTTACGAGGGGGCATTCAGTGCGAAT | 2.45 | 3.35 | 2.86 | 2.04 | 2.09 | 3.8 | 0.507 | 3.73 |
| ACTAGGAGGACAAAGGTCAGAGCTACGCCAGTGA | 4.5 | 6.01 | 5.64 | 0.898 | 5.85 | 3.37 | 0.874 | 0.936 |
| CGTCAAAGCTCAACTAAGGTAACGTAAAGCACGC | 0.161 | 0.118 | 0.236 | 0.155 | -0.0326 | 3.64 | 1.57 | -0.205 |
| CGAACTAGGTCACCAGGACAGTGAAGAGGTTGGA | 3.32 | 4.52 | 5.42 | 1.45 | 3.39 | 3.28 | 1.95 | 0.49 |
| TCTCGGAGGACACGAAAGGTGAGAGCTCGACATC | 2.24 | 1.64 | 1.99 | 0.659 | 0.812 | 2.51 | 0.549 | -0.374 |
| CGCACTAGGTCAAAGGACAGTGAAAGGCGACGTA | 3.01 | 4.03 | 4.5 | 1.95 | 2.87 | 2.68 | 0.793 | 0.314 |
| TCGATTAGGTTACGGGGGCATTCAGGGATGAAGA | 2.92 | 3.79 | 3.07 | 2.95 | 3.17 | 4.36 | 2.54 | 4.05 |
| CAAACTAGGTCAAGGTCAAATTCGGTTTGTGCCA | 5.19 | 6.03 | 6.67 | 3.1 | 6.24 | 4.38 | 3.92 | 4.1 |
| CGAACTAGGTCAAAGGACAGTGACAGGCGACGTA | 3.39 | 4.39 | 5.1 | 1.78 | 3.89 | 2.69 | 0.589 | 0.435 |
| CTATGTAGGTTAAGGGGGTGATTCAGTTTGAAAG | 1.97 | 2.23 | 1.77 | 1.42 | 2 | 2.21 | 1.73 | 2.22 |
| AGTCAAAGTTCAGGACGAGGTAAAGTAAAGCACG | 3.05 | 4.76 | 4.51 | 3.04 | 3.22 | 3.78 | 1.51 | 2.35 |

| Sequence | PBM binding z-score [1] | PBM binding z-score [2] | PBM binding z-score [3] | PBM binding z-score [4] | PBM binding z-score [5] | PBM binding z-score [6] | PBM binding z-score [7] | PBM binding z-score [8] |
| --- | --- | --- | --- | --- | --- | --- | --- | --- |
| TCGAGTAGGTTACGGGGGCATGCAGGGATGAAGA | 2.19 | 3.5 | 2.31 | 1.35 | 2.78 | 3.28 | 0.997 | 1.92 |
| CTATGTAGGTTAAGGGGGTCCTTCAGTTTGAAAG | 1.5 | 1.79 | 1.26 | 0.924 | 1.49 | 2.17 | 0.899 | 1.49 |
| CGAACTAGGTCAAAGGACAATGAAAGGCGACGTA | 3.04 | 4.01 | 4.77 | 1.13 | 3.35 | 2.67 | 0.783 | 0.585 |
| CGAACTAGGTCACCAGGGCAGTGAAGAGGTTGGA | 3.62 | 4.53 | 5.52 | 1.03 | 3.26 | 3.09 | 1.39 | 0.712 |
| CCGAGTGGGTTACGAGGGGGCATTCAGTGCGAAT | 1.94 | 2.95 | 2.18 | 1.09 | 1.75 | 3.72 | 0.652 | 3.43 |
| CCTACTGGGCCAAGGTCATTGCTCAGTCAAAGCA | 3.23 | 3.53 | 2.97 | 1.25 | 2.85 | 3.42 | 2.02 | 3.2 |
| CCGACTGGGGCAAAGGTTACCACACTCAGTACGA | 2.37 | 3.51 | 1.67 | -0.032 | 3.69 | 1.87 | 0.0247 | 0.177 |
| AGTGAAAGTTCAGGACGAGGTAACGTAAAGCACG | 3.13 | 4.55 | 4.38 | 2.84 | 2.54 | 3.93 | 1.95 | 2.34 |
| CCGACTTGGGCAAAGGTTACCATACTCAGTACGA | 1.87 | 2.04 | 1.01 | 0.535 | 2.45 | 1.39 | -0.0972 | 0.0256 |
| CGAACTATGTCAAAGGACAGTGAAAGGCGACGTA | 1.14 | 1.08 | 1.39 | -0.18 | 0.00503 | 0.122 | -0.538 | -0.0132 |
| CGAACTAGGTCACCAGGAAAGTGAAGAGGTTGGA | 3.18 | 4.45 | 5.45 | 1.53 | 3.53 | 2.91 | 1.04 | 0.43 |
| CGTACTAGGTCAAAGGACAGTGAAAGGCGACGTA | 2.87 | 4.02 | 4.76 | 1.91 | 3.01 | 2.51 | 0.4 | 0.647 |
| CTAACTAGGTCAAGGTCAAAGTCGGTTTGTGCCA | 5.03 | 5.89 | 6.45 | 3.03 | 5.12 | 4.19 | 3.77 | 3.88 |
| CCTAGTGGGCCAAAGGTCATTGATTCCAATGCTC | 4.6 | 5.89 | 4.92 | 1.92 | 6.9 | 3.22 | 0.756 | 3.23 |
| CCTAGTTGGTCAAGGTCCCACACGCTATAGGTAC | 1.27 | 0.7 | 1.19 | 0.446 | 0.433 | 0.687 | 0.94 | 0.734 |
| GATACAAGGTCAGCTAGAGGCCAGAGTATGGAAA | 3.93 | 6.83 | 6.32 | 2.06 | 4.28 | 3.44 | 1.18 | 1.09 |
| CGAACTAGGTCACCTGGACAGTGAAGAGGTTGGA | 3.36 | 4.43 | 5.32 | 1.49 | 3.36 | 3.1 | 1.2 | 0.466 |
| ATATATAGGTTAGGGTCATTCAGAAAGTAGGGAA | 3.6 | 4.24 | 3.75 | 2.67 | 5.33 | 4.11 | 3.76 | 3.95 |
| CTATGTACGTTAAGGGGGTCATTCAGTTTGAAAG | 3.65 | 4.57 | 3.69 | 2.99 | 5.04 | 3.86 | 2.71 | 5.96 |

| Sequence | PBM binding z-score [1] | PBM binding z-score [2] | PBM binding z-score [3] | PBM binding z-score [4] | PBM binding z-score [5] | PBM binding z-score [6] | PBM binding z-score [7] | PBM binding z-score [8] |
| --- | --- | --- | --- | --- | --- | --- | --- | --- |
| TCGAGTAGGTTACGGGGGCATTCGGGGATGAAGA | 2.34 | 3.52 | 2.38 | 1.85 | 2.92 | 4.01 | 1.63 | 3.83 |
| CCGAGTAGGTTACGCGGGGGCATTCAGTGCGAAT | 2.09 | 3.1 | 2.15 | 1.8 | 2.23 | 4.51 | 0.878 | 3.76 |
| TCGAATAGGTTACGGGGGCATTCAGGGATGAAGA | 2.78 | 4.18 | 3.02 | 2.78 | 3.99 | 4.29 | 1.9 | 3.3 |
| CCTTACGGGTCACTGACAGCTTATAGCATTTGGA | 2.97 | 4.67 | 4.43 | 2.04 | 4.76 | 2.32 | 0.275 | 0.89 |
| CAAACTAGGTCACGAAAGGTCAACGTCGAATGAC | 6.16 | 8.06 | 8.96 | 2.47 | 8.35 | 5.36 | 2.98 | 3.47 |
| CGAACTAGGTCAAACGACAGTGAAAGGCGACGTA | 2.49 | 4.21 | 4.7 | 1.76 | 3.32 | 2.29 | 0.23 | 0.347 |
| CCTCCAAGGTCATAGGAGGTCAGTGAAGACAGAT | 5.33 | 6.72 | 7.01 | 3.01 | 6.79 | 5.36 | 3.1 | 4.12 |
| ATATGTAGGTTAGGGTCATTCATAAAGTAGGGAA | 3.59 | 4.05 | 3 | 2.76 | 5.31 | 4.21 | 3.65 | 4.32 |
| CCGTGTAGGTTACGAGGGGGCATTCAGTGCGAAT | 2.58 | 3.76 | 3.23 | 1.74 | 2.46 | 4.03 | 1.23 | 3.94 |
| CGAACTAGGTCACCAGGATAGTGAAGAGGTTGGA | 3.4 | 4.23 | 5.43 | 1.26 | 3.14 | 3.3 | 1.45 | 0.463 |
| AGTCATAGTTCACTAGGTAACGTAAGATTCAGCT | 2.32 | 2.32 | 2.72 | 1.82 | 1.6 | 1.11 | 0.171 | 0.797 |
| CGTCCAAGGTCATAAGAGGTCAGTGAAGACAGAT | 5.16 | 7.1 | 7.88 | 4.16 | 7.05 | 5.23 | 3.25 | 5.57 |
| CTATGTAGGTTAATGGGGTCATTCAGTTTGAAAG | 3.6 | 4.72 | 3.17 | 3.07 | 6.2 | 4.28 | 3.09 | 7.21 |
| AATACAGGGTCACTGGGCCAGAGTAGGTACGAAT | 3.72 | 5.73 | 5.37 | 2.35 | 6.2 | 3.59 | 1.3 | 2.73 |
| GATACAGGGTCAGCTTGAGGCCAGAGTATGGAAA | 2.94 | 5.72 | 4.77 | 1.81 | 4.55 | 3.73 | 0.959 | 0.666 |
| CTAAGTAGGTTAAGGGGGTCATTCAGTTTGAAAG | 3.97 | 4.97 | 4.03 | 2.69 | 5.62 | 3.64 | 2.28 | 6.08 |
| GGTACGAGGGCAAAGTTGATAGCATCTGTCGACG | 1.13 | 2.05 | 1.83 | 2.49 | 1.7 | 1.33 | -0.0946 | 1.48 |
| CGAACTAGGTCAAAGGGCAGTGAAAGGCGACGTA | 3.46 | 5.34 | 4.91 | 1.65 | 5.31 | 3.11 | 0.218 | 0.354 |
